In PubChem BioAssay AID1159580 (chemical genetic matrix, 2015):
Hit rate of the full screen: of about 5,500 compounds, about 2,000 (36%) were called active. Not shown: some 18% with an inconclusive outcome. Rule as the data show it: active = normalized growth mostly below about 0.91 (no sharp cut-off); inconclusive = no clear call, values can overlap the other calls; inactive = mostly above about 0.92. Some of the results follow.

Assay: chemical genetic growth profiling, strain panel (AID 1159580);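 also: tested at 20 µM; growth read once vehicle control cultures reached saturation at 30 °C; 1 = growth at the plate median or of vehicle wells; lower values mean less growth of the strain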
Details: growth OD

Measured: normalized growth

COC(=O)COc1cc(Cl)c(Cl)cc1Cl
active: S. cerevisiae deletion strains, locus YNL183C, strain NPR1, stronger effect = lower value 0.809 | S. cerevisiae deletion strains, locus YNL307C, strain MCK1, stronger effect = lower value 0.855 | S. cerevisiae deletion strains, locus YPL256C, strain CLN2, stronger effect = lower value 0.786
inactive: S. cerevisiae deletion strains, locus YNL071W, strain lat1, stronger effect = lower value 0.996 | S. cerevisiae deletion strains, locus YNL128W, strain TEP1, stronger effect = lower value 0.978 | S. cerevisiae deletion strains, locus YNL153C, strain GIM3, stronger effect = lower value 0.989 | S. cerevisiae deletion strains, locus YNL209W, strain ssb2, stronger effect = lower value 1.01 | S. cerevisiae deletion strains, locus YNL233W, strain BNI4, stronger effect = lower value 0.982 | S. cerevisiae deletion strains, locus YNL248C, strain rpa49, stronger effect = lower value 1 | S. cerevisiae deletion strains, locus YNL250W, strain rad50, stronger effect = lower value 0.957 | S. cerevisiae deletion strains, locus YNL271C, strain bni1, stronger effect = lower value 0.956 | S. cerevisiae deletion strains, locus YNL298W, strain CLA4, stronger effect = lower value 0.994 | S. cerevisiae deletion strains, locus YNL322C, strain KRE1 (second series), stronger effect = lower value 0.996 | S. cerevisiae deletion strains, locus YNL322C, strain KRE1, stronger effect = lower value 0.977 | S. cerevisiae deletion strains, locus YNR049C, strain mso1, stronger effect = lower value 0.991 | S. cerevisiae deletion strains, locus YNR052C, strain pop2, stronger effect = lower value 0.993 | S. cerevisiae deletion strains, locus YOL006C, strain TOP1, stronger effect = lower value 0.895 | S. cerevisiae deletion strains, locus YOL012C, strain htz1 0.897 | S. cerevisiae deletion strains, locus YOL147C, strain pex11, stronger effect = lower value 0.964 | S. cerevisiae deletion strains, locus YOR001W, strain rrp6, stronger effect = lower value 1.01 | S. cerevisiae deletion strains, locus YOR061W, strain CKA2, stronger effect = lower value 0.974 | S. cerevisiae deletion strains, locus YOR069W, strain VPS5, stronger effect = lower value 0.979 | S. cerevisiae deletion strains, locus YOR070C, strain gyp1, stronger effect = lower value 0.985 | S. cerevisiae deletion strains, locus YOR080W, strain dia2, stronger effect = lower value 1 | S. cerevisiae deletion strains, locus YOR083W, strain WHI5, stronger effect = lower value 1 | S. cerevisiae deletion strains, locus YOR106W, strain vam3, stronger effect = lower value 1.02 | S. cerevisiae deletion strains, locus YOR136W, strain idh2, stronger effect = lower value 0.99 | S. cerevisiae deletion strains, locus YOR144C, strain elg1, stronger effect = lower value 0.975 | S. cerevisiae deletion strains, locus YOR184W, strain ser1, stronger effect = lower value 0.904 | S. cerevisiae deletion strains, locus YOR231W, strain MKK1, stronger effect = lower value 0.86 | S. cerevisiae deletion strains, locus YOR265W, strain rbl2, stronger effect = lower value 0.98 | S. cerevisiae deletion strains, locus YOR270C, strain vph1, stronger effect = lower value 1.1 | S. cerevisiae deletion strains, locus YOR290C, strain snf2, stronger effect = lower value 1.01 | S. cerevisiae deletion strains, locus YOR316C, strain cot1, stronger effect = lower value 0.964 | S. cerevisiae deletion strains, locus YPL051W, strain arl3, stronger effect = lower value 0.992 | S. cerevisiae deletion strains, locus YPL055C, strain LGE1, stronger effect = lower value 0.953 | S. cerevisiae deletion strains, locus YPL078C, strain atp4, stronger effect = lower value 1.02 | S. cerevisiae deletion strains, locus YPL106C, strain sse1, stronger effect = lower value 0.957 | S. cerevisiae deletion strains, locus YPL240C, strain hsp82, stronger effect = lower value 0.997 | S. cerevisiae deletion strains, locus YPL241C, strain CIN2, stronger effect = lower value 0.972 | S. cerevisiae deletion strains, locus YPR119W, strain clb2, stronger effect = lower value 0.955 | S. cerevisiae deletion strains, locus YPR141C, strain kar3, stronger effect = lower value 0.948 | S. cerevisiae deletion strains, locus YPR163C, strain tif3, stronger effect = lower value 0.992 | S. cerevisiae deletion strains, locus YPR167C, strain met16, stronger effect = lower value 0.976 | S. cerevisiae deletion strains, strain wtn01, stronger effect = lower value 0.962 | S. cerevisiae strains, strain wild type, stronger effect = lower value 0.969
